According to PubChem BioAssay AID1731 (National Center for Advancing Translational Sciences (NCATS), 2009):
Calls of active or inactive are those of the source. Calls come from the whole dose curve; as a rule, active = well fitted curve in the direction sought with a large enough effect; inactive = no such curve, though single readings can be large or run the other way.

target: Epidermal growth factor receptor (Homo sapiens) (UniProt P00533); assay: Assay for Inhibitors of the ERK Signaling Pathway using a Homogeneous Screening Assay: EGFR Kinase Inhibition; conditions: homogeneous biochemical assay; series mostly up to 21.9 µM; activity change, negative = inhibition: at the top concentration
Description: qHTS Assay for Inhibitors of the ERK Signaling Pathway using a Homogeneous Screening Assay
NIH Chemical Genomics Center [NCGC]
NIH Molecular Libraries Screening Centers Network [MLSCN]
Assay Submitter (PI): Dr. Wei Zheng, NCGC/NIH
The Ras/extracellular-signal-regulated kinase (ERK) mitogen activated protein (MAP) kinase signaling pathway (ERK1/2 cascade) plays is a key role in transmitting signals from the cell surface to the nucleus (Nishida and Gotoh 1993; Chang and Karin, 2001). The cascade is initiated by the small G-protein Ras, which recruits Raf […], where activation occurs. Alternatively, this pathway can be activated by elevating intracellular cAMP.
Activation of the ERK pathway is essential in increased cell division and cell survival. Sustained and constitutive activation of the ERK pathway, however, has been linked to uncontrolled cell proliferation, increased cell survival, and tumor progression. Thus, the ERK has been as an attractive target for cancer chemotherapy in the past few years (Sebolt-Leopold and Herrera, 2004). Given its physiological and pathological importance, assessment of ERK phosphorylation has been broadly performed in both basic research and drug discovery. Most assays for the measurement of ERK phosphorylation use the antibody-based detection methods, such as western blot and ELISA. These assays require multiple reagent additions with cell wash steps and are not suitable for high-throughput screening.
The current cell-based ERK phosphorylation assay was performed using AlphaScreen platform. AlphaScreen is a two bead-based proximity-dependent chemical energy transfer luminescent assay platform. The assay reagents (ERK SureFire(TM) kit) were supplied from TGR BioSciences (Australia). In the presence of specific antibodies, phosphorylated ERK will bring "donor" and "acceptor" beads to a proximity range (<200 nm), and subsequently lead a chemical luminescent reaction upon exciting donor beads with 680 nm laser. To validate pathway hits from the cell-based assay, enzyme assays consisting of EGFR tyrosine kinase, Raf and MEK were used as a means of deciphering the enzymes of target for the prioritized group of compounds derived from the HEK-293 cell based assay. The compounds were tested against significant members of the ERK signaling pathway EGFR and EGFR mutants (EGFR L858R, EGFR T790M, and EGFR L858R T790M). In order to establish the specificity of the prioritized compounds for EGFR and EGFR mutants, the compounds were also assayed against other important ERK signaling pathway enzymes, c-RAF and MEK-1.
NCGC Assay Protocol Summary:
The HTRF kinase assay (components supplied as kit by Cisbio) was chosen for the EGFR and EGFR mutant enzyme assays that applied the time resolved fluorescence resonance energy transfer (TR-FRET) principle. A peptide substrate is labeled with a biotin that can bind to XL665 labeled streptavidin and the anti-phosphoresidue antibody is labeled with Eu+. Upon phosphorylation of the substrate, the antibody binds to phosphorylated substrate that enables TR-FRET detection in homogenous assay format.
An HTRF Kinease TK assay kit (Cisbio, Bedford, MA) was used to develop the EGFR and EGFR mutant assays (Harbert et al., 2008. Harbert C, Marshall J, Soh S, Steger K. Development of a HTRF Kinase Assay for Determination of Syk Activity. Current Chemical Genomics. 1: 20-26. 2008). EGFR and EGFR mutants were obtained from Invitrogen. […]

Sequence of Epidermal growth factor receptor (Homo sapiens) (P00533 whole entry, looked up): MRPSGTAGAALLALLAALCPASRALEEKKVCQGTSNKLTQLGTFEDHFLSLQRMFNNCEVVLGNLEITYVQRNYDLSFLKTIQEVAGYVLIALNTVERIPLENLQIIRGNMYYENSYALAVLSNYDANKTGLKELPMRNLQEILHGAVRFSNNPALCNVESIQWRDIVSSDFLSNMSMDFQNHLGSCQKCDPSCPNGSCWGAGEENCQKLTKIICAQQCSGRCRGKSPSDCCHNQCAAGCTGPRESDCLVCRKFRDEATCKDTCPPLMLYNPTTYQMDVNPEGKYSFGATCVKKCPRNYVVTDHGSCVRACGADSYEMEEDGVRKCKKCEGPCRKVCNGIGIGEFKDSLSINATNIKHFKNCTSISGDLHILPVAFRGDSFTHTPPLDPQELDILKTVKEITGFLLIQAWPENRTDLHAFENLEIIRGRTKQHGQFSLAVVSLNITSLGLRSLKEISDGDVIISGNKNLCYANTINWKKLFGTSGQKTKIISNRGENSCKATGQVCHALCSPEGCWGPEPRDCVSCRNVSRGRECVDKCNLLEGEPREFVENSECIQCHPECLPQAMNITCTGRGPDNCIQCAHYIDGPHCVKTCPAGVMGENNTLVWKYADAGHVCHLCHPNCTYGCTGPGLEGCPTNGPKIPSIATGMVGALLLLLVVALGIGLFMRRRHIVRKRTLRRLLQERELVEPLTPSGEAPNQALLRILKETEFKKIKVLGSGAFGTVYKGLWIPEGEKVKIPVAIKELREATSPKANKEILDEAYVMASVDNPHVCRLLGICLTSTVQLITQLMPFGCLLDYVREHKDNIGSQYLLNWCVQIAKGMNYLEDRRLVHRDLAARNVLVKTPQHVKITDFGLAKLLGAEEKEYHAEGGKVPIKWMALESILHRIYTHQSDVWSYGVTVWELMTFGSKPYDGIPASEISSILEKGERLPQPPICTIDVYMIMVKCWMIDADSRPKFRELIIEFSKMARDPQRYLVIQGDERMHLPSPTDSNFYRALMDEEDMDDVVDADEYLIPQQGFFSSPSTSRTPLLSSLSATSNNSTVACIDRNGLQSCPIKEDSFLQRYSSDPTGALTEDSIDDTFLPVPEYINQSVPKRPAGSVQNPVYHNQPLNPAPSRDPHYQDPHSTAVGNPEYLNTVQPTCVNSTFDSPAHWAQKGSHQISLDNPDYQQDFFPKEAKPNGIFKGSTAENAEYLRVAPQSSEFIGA

| Compound | activity change, negative = inhibition | outcome |
| --- | --- | --- |
| CCn1nc(-c2ccccc2)nc2c(=O)n(C)c(=O)nc1-2 | -14.2% [at 65.8 µM] (inactive) | – |
| Cc1nc2c(=O)n(C)c(=O)nc-2n(C)n1 | – | inactive |
| Cn1nc(-c2ccccc2)nc2c(=O)n(C)c(=O)nc1-2 | -16.4% (inactive) | – |
| CN1CCN(c2cccc3c2C(=O)c2ccccc2C3=O)CC1 | -7.67% (inactive) | – |
| CCn1nc(-c2cccs2)nc2c(=O)n(C)c(=O)nc1-2 | -15.7% [at 65.8 µM] (inactive) | – |
